# According to PubChem BioAssay:
# “And” between values parts separate entries of the source, which are not always exact repeats. Equal values may be shown once. A structure can be active in one record and inactive in another. The source made the active and inactive calls.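 The calls were made as follows, unless noted: active = compounds whose cell count with miR-34 switched on is under 0.7 times the count with it off; inactive = the rest.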
# How the values were obtained:
# [1] = hESC survival regulators, cell-based (AID 493140; call rule not given here;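 also: cells exposed to compounds for four days before counting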); conditions: human embryonic stem cell survival screen; stronger effect = higher value
# [2] = sensitizers of A549 cells to miR-34 induction, primary screen, imaging, A549 dox-inducible miR-34, nuclei and caspase counts (AID 1347080); conditions: A549 miR-34 inducible, Hoechst nuclei count, 48 h
# [3] = inhibitors of Cryptococcus chitosan production, flow cytometry, Cibacron Brilliant Red staining (AID 1347148; call rule not given here;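 also: compound exposure lasted three days at 37 degrees C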); conditions: Cryptococcus neoformans chitosan, stronger effect = lower value; at 10 µM unless noted
# [4] = phospholipid biosynthesis inhibitors in animal cells, primary screen, cell-based, LOPAC library, screen 4 (AID 1347384; call rule not given here); conditions: phospholipid biosynthesis inhibition screen, at 10 µM
# [5] = survival rescue of mitochondrial mutant cells in low glucose, primary screen, MELAS cybrids, Rieske KO mouse fibroblasts, CellTiter-Glo (AID 1508586;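 active = mean z-score across replicates of 1.96 or higher in either the MELAS or the Rieske mutant cell line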;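 also: z relative to plate mean and SD of compound and empty wells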)
# [6] = viability rescue of complex I mutant cybrids, primary screen, cell-based, galactose medium, ATP luminescence (AID 1645843;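 active = z-score of at least 1.8 in each of two replicates, scored against plate mean and spread of sample wells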;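 also: positive z means more ATP and so rescue of galactose-driven cybrid death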); conditions: complex I mutant cybrid cells, 72 h, stronger effect = higher value
# [7] = liver-stage malaria parasite growth inhibition, primary screen, cell-based, HepG2, luciferase luminescence, HepG2 viability (AID 624349; in the data active = parasite load remaining mostly below about 12%, no sharp cut-off; inactive = mostly above about 10%;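 also: 100% = mean of DMSO negative control wells on the same plate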); conditions: P. berghei liver stage in HepG2, luciferase luminescence, concentration not given here; parasite load remaining: stronger effect = lower value; viability: measured here: HepG2 viability without parasites
# [8] = modifiers of HSF1 nuclear foci, imaging, Selleck Cancer Library (AID 1347162; in the data active = plate-normalised HSF1 focus index below about 0.46); conditions: human cells, at 10 µM; SSMD: measured here: HSF1 foci SSMD mean; cell count: measured here: cell number; plate-normalised HSF1 focus index: stronger effect = lower value
# [9] = circadian clock period modulators, cell-based, LOPAC library, luminescence reporter (AID 2774; call rule not given here;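 also: values are relative to mean of DMSO wells on each plate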); conditions: circadian reporter cells, at 7 µM, actives lie on both sides
# [10] = test system: Hepatitis C virus NS3 helicase; test: HCV NS3 helicase inhibitors, primary screen, biochemical, fluorescence polarization, LOPAC1280 library (AID 687035; in the data active = inhibition above about 37%); conditions: Purified HCV NS3 helicase, Cy5-dT15 ssDNA binding fluorescence polarization; stronger effect = higher value; concentration not given here
# [11] = Cy5 fluorescence quenching or enhancement artefacts, artefact control for HCV NS3 helicase inhibitor project, biochemical, LOPAC1280 (AID 687037; call rule not given here); conditions: Cy5-DNA-NS3h complex fluorescence interference counterscreen
# [12] = stronger effect = lower value, cell number ratio, induced over uninduced
# [13] = measured here: relative caspase fold change +Dox/-Dox
# [14] = measured here: total cells with miR-34 induction, stronger effect = lower value
# [15] = measured here: total cells without miR-34 induction
# [16] = MELAS cybrid survival, CellTiter-Glo 48 h, stronger effect = higher value
# [17] = Rieske KO mouse fibroblast survival, CellTiter-Glo 72 h
structure (smiles),measurement,setting,value
CCCCCCCCCCCCC/C=C/[C@@H](O)[C@H](CO)NC(=O)CCCCCCC,survival,[1],77.3 (inactive)
same,fold change,[2]; [12],0.885 (inactive) and 1 (inactive)
same,fold change,[2]; [13],2.05 and 0.909
same,cell count,[2]; [14],5260 and 5480
same,cell count,[2]; [15],5940 and 5480
same,fold fluorescence,[3],4.66 (inactive)
CCCCC/C=C\C/C=C\C/C=C\CCCCCCC(=O)O,survival,[1],92.4 (inactive)
same,fold change,[2]; [12],1.02 (inactive) and 1.05 (inactive)
same,fold change,[2]; [13],1.28 and 1.4
same,cell count,[2]; [14],5830 and 6270
same,cell count,[2]; [15],5710 and 6000
same,fold fluorescence,[3],4.94 (inactive)
COC(=O)C1=C(C)NC(C)=C(C(=O)OC2CCCN(Cc3ccccc3)C2)C1c1cccc([N+](=O)[O-])c1 (configuration not stated),fold change,[2]; [12],1.82 (inactive) and 1.04 (inactive)
same,fold change,[2]; [13],0.615 and 0.533
same,cell count,[2]; [14],3920 and 6890
same,cell count,[2]; [15],2160 and 6660
same,outcome,[4],inactive
same,z-score,[5]; [16],-0.438 (inactive)
same,z-score,[5]; [17],-0.0848
same,z-score,[6],-1.88 (inactive)
CCCCC/C=C\C/C=C\CCCCCCCC(=O)O,survival,[1],55.7 (inactive)
same,fold change,[2]; [12],0.973 (inactive) and 1.02 (inactive)
same,fold change,[2]; [13],1.17 and 0.947
same,cell count,[2]; [14],6220 and 5980
same,cell count,[2]; [15],6400 and 5840
same,fold fluorescence,[3],4.86 (inactive)
CC/C=C\C/C=C\C/C=C\C/C=C\C/C=C\C/C=C\CCC(=O)O,survival,[1],81.3 (inactive)
same,fold change,[2]; [12],0.965 (inactive) and 0.982 (inactive)
same,fold change,[2]; [13],0.949 and 0.678
same,cell count,[2]; [14],5660 and 5960
same,cell count,[2]; [15],5860 and 6070
same,fold fluorescence,[3],4.24 (inactive)
CCCCCC#CCC#CCC#CCC#CCCCC(=O)O,survival,[1],87.3 (inactive)
same,fold change,[2]; [12],0.956 (inactive) and 0.974 (inactive)
same,fold change,[2]; [13],1.11 and 0.98
same,cell count,[2]; [14],5420 and 5670
same,cell count,[2]; [15],5670 and 5820
same,fold fluorescence,[3],5.73 (inactive)
Nc1ccc2ncnc(NCCc3ccc(Oc4ccccc4)cc3)c2c1,parasite load remaining,[7],1.5% (active)
same,viability,[7],70.6%
same,fold change,[2]; [12],0.738 (inactive) and 0.708 (inactive) and 0.683 (active)
same,fold change,[2]; [13],1.4 and 1.31 and 3.23
same,cell count,[2]; [14],2180 and 3030 and 5480
same,cell count,[2]; [15],2950 and 4280 and 8020
same,SSMD,[8],-5.88
same,cell count,[8],2600
same,plate-normalised HSF1 focus index,[8],0.65 (inactive)
same,z-score,[5]; [16],-0.305 (inactive)
same,z-score,[5]; [17],-0.135
CCCCC[C@H](O)/C=C/[C@H]1C=CC(=O)[C@@H]1C/C=C\CCCC(=O)O,survival,[1],122 (inactive)
same,fold change,[2]; [12],0.976 (inactive) and 0.946 (inactive)
same,fold change,[2]; [13],1.27 and 1.82
same,cell count,[2]; [14],5740 and 5500
same,cell count,[2]; [15],5880 and 5820
same,fold fluorescence,[3],4.51 (inactive)
CC(C)=CCC/C(C)=C/CC/C(C)=C/CSCC(=O)O,survival,[1],89.7 (inactive)
same,fold change,[2]; [12],0.964 (inactive) and 0.982 (inactive)
same,fold change,[2]; [13],1.23 and 1.52
same,cell count,[2]; [14],5900
same,cell count,[2]; [15],6120 and 6010
same,fold fluorescence,[3],2.64 (inactive)
CCCCC[C@H](O)/C=C/[C@H]1C(=O)C=C[C@@H]1C/C=C\CCCC(=O)O,survival,[1],86.8 (inactive)
same,fold change,[2]; [12],0.937 (inactive) and 0.931 (inactive)
same,fold change,[2]; [13],1.17 and 1.23
same,cell count,[2]; [14],6120 and 6100
same,cell count,[2]; [15],6540 and 6550
same,fold fluorescence,[3],4.57 (inactive)
CCCCC/C=C/C=C1/C(=O)C=C[C@@H]1C/C=C\CCCC(=O)O,survival,[1],82.2 (inactive)
same,fold change,[2]; [12],1.04 (inactive) and 0.838 (inactive) and 1.58 (inactive)
same,fold change,[2]; [13],1.45 and 1.36 and 1.03
same,cell count,[2]; [14],5600 and 6330 and 6250
same,cell count,[2]; [15],5380 and 7550 and 3960
same,fold fluorescence,[3],6.54 (inactive)
CCCCC[C@H](O)/C=C/C1=C(CCCCCCC(=O)O)C(=O)CC1,survival,[1],68.1 (inactive)
same,fold change,[2]; [12],0.976 (inactive) and 0.956 (inactive)
same,fold change,[2]; [13],1.34 and 1.33
same,cell count,[2]; [14],6120 and 6210
same,cell count,[2]; [15],6270 and 6500
same,fold fluorescence,[3],3.81 (inactive)
CCCCC/C=C\C/C=C\C/C=C\C/C=C\CCCC(=O)OC(CO)CO,survival,[1],72.6 (inactive)
same,fold change,[2]; [12],0.947 (inactive) and 1.01 (inactive)
same,fold change,[2]; [13],1.17 and 0.841
same,cell count,[2]; [14],6380 and 5230
same,cell count,[2]; [15],6740 and 5180
same,fold fluorescence,[3],5.06 (inactive)
CCCCC/C=C\C/C=C\C/C=C\CCCCC(=O)O,survival,[1],76.5 (inactive)
same,fold change,[2]; [12],0.948 (inactive) and 1.06 (inactive)
same,fold change,[2]; [13],1.2 and 0.96
same,cell count,[2]; [14],5680 and 5970
same,cell count,[2]; [15],5990 and 5660
same,fold fluorescence,[3],4.86 (inactive)
CC/C=C\C/C=C\C/C=C\C/C=C\C/C=C\CCCCCC(=O)O,survival,[1],78 (inactive)
same,fold change,[2]; [12],0.983 (inactive) and 0.953 (inactive)
same,fold change,[2]; [13],0.972 and 0.777
same,cell count,[2]; [14],5080 and 5820
same,cell count,[2]; [15],5170 and 6110
same,fold fluorescence,[3],5.56 (inactive)
CCCCC/C=C\C/C=C\C/C=C\C/C=C\CCCCCC(=O)O,survival,[1],79.5 (inactive)
same,fold change,[2]; [12],1.01 (inactive) and 0.958 (inactive)
same,fold change,[2]; [13],1.23 and 0.967
same,cell count,[2]; [14],6030 and 5700
same,cell count,[2]; [15],5980 and 5950
same,fold fluorescence,[3],4.08 (inactive)
CCCCCCCCCCCCC/C=C/[C@@H](O)[C@H](CO)N(C)C,survival,[1],80.2 (inactive)
same,fold change,[2]; [12],1.08 (inactive) and 0.933 (inactive)
same,fold change,[2]; [13],1.39 and 1.34
same,cell count,[2]; [14],5480
same,cell count,[2]; [15],5090 and 5880
same,fold fluorescence,[3],6.79 (inactive)
COc1ccccc1N1CCN(CCCCNC(=O)c2ccc3ccccc3c2)CC1,period change,[9],0.185 h (inactive)
same,parasite load remaining,[7],110% (inactive) and 55% (inactive)
same,viability,[7],97.7% and 74.2%
same,inhibition,[10],-1% (inactive)
same,fluorescence ratio (interference),[11],1 (inactive)
same,fold change,[2]; [12],1.04 (inactive) and 0.819 (inactive)
same,fold change,[2]; [13],1.41 and 1.7
same,cell count,[2]; [14],7170 and 7370
same,cell count,[2]; [15],6900 and 9000
same,outcome,[4],inactive
same,z-score,[5]; [16],-0.843 (inactive)
same,z-score,[5]; [17],0.134
same,z-score,[6],-0.51 (inactive)
